The campaign covered roughly 140,000 compounds. About 4,300 (3.1%) were called active. Inconclusive results (about 21%) are left out. This excerpt belongs to a sample that is enriched for actives. Values without a mark were called inactive.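 The calls were made as follows: active = readout at or below -70, meaning at least 70% loss of cells showing the perinucleolar compartment, a nuclear body marking cancer cells; inconclusive = readout between -30 and a set limit; inactive = the rest.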

The assay is described as follows: High Content Assay for Compounds that inhibit the Assembly of the Perinucleolar Compartment. The settings on record: PC3M PTB-GFP, PNC prevalence imaging, 16 h; at 10 µM; stronger effect = lower value. From the text:
High Content Assay for Compounds that inhibit the Assembly of the Perinucleolar Compartment NIH Chemical Genomics Center [NCGC] NIH Molecular Libraries Probe Centers Network [MLPCN] MLPCN Grant: MH082371-01A2 Assay Submitter (PI): Sui Huang, Northwestern University, Feinberg School of Medicine, Cell and Molecular Biology, Chicago, Illinois. The perinucleolar compartment (PNC) is a non-membrane-bound nuclear subdomain that is associated with but structurally distinct from the nucleolus. The PNC is a heritable trait, in which the number of PNCs per cell in daughter cells often mimics that of their mother cells. The PNC is heterogeneous in shape, is stable through interphase, disassembles during mitosis, and reassembles in early G1. The PNC is concentrated with newly synthesized RNA polymerase III (pol III) RNAs (MRP RNA, RNAse P H1 RNA, hY RNAs[hY1, 2, 5], Alu RNA, and SRP [7SL] RNA) and RNA binding proteins (nucleolin, PTB, CUG-BP, KSRP, Raver1, Raver2, and Rod). […] Extensive in vitro studies have shown that the PNC is unique to tumor cells and preferentially forms in tumor cells derived from solid tissues. Examination of cancer cell lines from various origins and malignant capacities has shown that PNC prevalence correlates with the malignancy of tumors and has the potential to be developed as a pan-cancer prognostic marker. […] Although the PNC is associated with a DNA locus and a handful of components have been identified, much remains to be investigated regarding the structure and function of the PNC and its mechanistic link to cancer. We have previously shown that PNC prevalence reduction is a valid strategy to identify compounds that can be used to study the structure and function of the PNC. It is necessary, however, to create a screening platform that is able to test a large number of compounds in an automated fashion. Here we report the development and robustness of an automated whole-cell phenotypic image-based screening assay that is capable of identifying such compounds.
PNC High Content Imaging Assay Procedure: 1. Cells at a density of 75-90% confluency in T175 flasks were harvested using 7 ml TrypLE Express cell dissociation reagent. After dissociation (5 minutes room temperature incubation) 10 ml of complete media was added to the TrypLE/cell suspension. The liquid was transferred to a 50 ml Conical tube and cells were pelleted at 1000 RPM for 5 min. Supernatant was removed and cells were resuspended to a final density of 150-200 cells/ul in complete media. 2. Cells were plated in 5 ul volume (750-1000 cells/well) into 1536 well Black uclear Aurora Low Base plates and allowed to recover and adhere at 37 C in a humidified 5% CO2 incubator for 4 hours. 3. After 4 hour incubation, compound libraries (23 nl of […] in columns 5-48) were transferred to the plates in duplicate using a 1536 well pintool. Camptothecin positive control (59 uM final) was added to column 2 and 1:3 dilutions of camptothecin was added to column 3. DMSO negative controls were present in columns 1 and 4. 4. After a 16 hour incubation in the 37 C incubator, cells were fixed by the addition of 4 ul of 6% EM grade paraformaldehyde (containing 0.1% triton X 100) directly to the cells. The plates were incubated at room temperature for 20 minutes. The liquid was removed using a 32 channel Kalypsys aspirator and the fixed cells were washed twice with 5 ul PBS followed by a final addition of 5 ul PBS containing 1 ug/ml Hoechst 33342. 5. Fixed plates were sealed and sotred at 4C until imaged. 6. Plates were imaged on an InCell 1000 automated microscope using a 20 x objective, a standard FITC filter set, no camera binning, and an exposure time of ~100-150 msec/well. 7. Data analysis. PNC prevalence was determined using the Multitarget analysis module from InCell Workstation software (V3.5 ) and analysis was run on a quad core workstation using the Incell Developer Toolbox (V1.7). […]
As for `CCCCOc1ccc(C(=O)N/C(=C/C=C/c2ccccc2)C(=O)N2CCOCC2)cc1`, the activity change (PNC), negative = inhibition was -12.2%.

`N#Cc1cccc(NC(=O)COC(=O)c2ccccc2C(=O)c2ccc(Cl)c([N+](=O)[O-])c2)c1`: the activity change (PNC), negative = inhibition is -102% (active).

With `Cc1ccc(-c2nc(CS(=O)CC(=O)N3CCN(c4ncccn4)CC3)c(C)o2)cc1` (stereo unspecified), the activity change (PNC), negative = inhibition is 11.5%.

For the compound `CCOC(=O)C1=C(C)N=C2c3ccccc3C(=O)C2C1c1ccc(Br)cc1` (stereo unspecified), the activity change (PNC), negative = inhibition was -24.2%.

`COc1ccc(OCCNS(=O)(=O)Cc2ccccc2)cc1`: the activity change (PNC), negative = inhibition was 21.5%.

For the compound `N#CC1=C(SCc2ccc(C#N)cc2)N=C(N)C(c2nc(-c3ccccc3)cs2)C12CCCCC2` (stereo unspecified), the activity change (PNC), negative = inhibition is -112% (active).

Consider `O=C(COC(=O)/C=C/c1cccc(Cl)c1)NCCc1ccccc1`, for which the activity change (PNC), negative = inhibition is -23.6%.

Consider `CC(=O)Nc1ccc(OC(=O)COc2ccc(Br)cc2)cc1`, for which the activity change (PNC), negative = inhibition is 36.4%.

For the compound `COC(=O)C1=C(Nc2ccc(OC)cc2)C=C(C)C(C(=O)OC)C1c1ccc(C)cc1` (stereo unspecified), the activity change (PNC), negative = inhibition was -17.7%.

As for `CCN(CC(=O)NCCc1ccccc1)S(=O)(=O)c1ccc(C)cc1`, the activity change (PNC), negative = inhibition is -0.956%.

Turning to `COc1cc(C(=S)N2CCOCC2)cc(OC)c1OC(=O)c1cc([N+](=O)[O-])cc([N+](=O)[O-])c1`, the activity change (PNC), negative = inhibition was 19.6%.

Take `Cc1cc(C(F)(F)F)nn1-c1nc(-c2ccco2)cc(C(F)(F)F)n1`: the activity change (PNC), negative = inhibition is -13%.

For `O=C(COC(=O)/C=C/c1nc2ccccc2s1)Nc1ccccc1Oc1ccccc1`, the activity change (PNC), negative = inhibition is -108% (active).

`COC(=O)c1ccc(CSc2ccccc2C)o1`: the activity change (PNC), negative = inhibition was -112% (active).

With `N=c1c2c(-c3ccccc3)c(-c3ccccc3)oc2ncn1Cc1ccco1`, the activity change (PNC), negative = inhibition was 34.2%.

Regarding `CNC(=O)NC(=O)C(OC(=O)c1cccc(S(=O)(=O)N2CCCCC2)c1)c1ccccc1` (stereo unspecified), the activity change (PNC), negative = inhibition is -3.58%.

`O=C(Nn1c(-c2ccccc2)nc2ccccc2c1=O)c1ccc([N+](=O)[O-])cc1`: the activity change (PNC), negative = inhibition was 38.7%.

Consider `O=C1NC(c2ccccc2)CCC1(Cl)Cl` (stereo unspecified), for which the activity change (PNC), negative = inhibition is -7.09%.

For the compound `O=c1c2ccccc2c(-c2ccc(F)cc2)nn1-c1ccc(C(F)(F)F)cc1`, the activity change (PNC), negative = inhibition was -1%.

On to `CCOC(=O)CC(NC(=O)C1c2ccccc2Oc2ccccc21)c1ccc(C)cc1` (stereo unspecified), for which the activity change (PNC), negative = inhibition was -19.2%.

On to `Cc1cc(=O)[nH]c(SCc2cc(Cl)ccc2OC(F)F)n1`, for which the activity change (PNC), negative = inhibition was 4.54%.

With `COc1ccc(CNC(=O)CN(Cc2ccc(Cl)cc2)S(C)(=O)=O)cc1`, the activity change (PNC), negative = inhibition is 48.3%.

For `COc1ccc(S(=O)(=O)NC(CC(=O)NCc2ccccc2OC)c2ccco2)cc1` (stereo unspecified), the activity change (PNC), negative = inhibition is 32.4%.

Turning to `CCCCc1nc(NCc2ccccc2)c(C#N)c2c1CCCC2`, the activity change (PNC), negative = inhibition was 225%.

`O=C(CC(=O)N/N=C\c1cccc(Cl)c1Cl)NCc1ccccc1`: the activity change (PNC), negative = inhibition is 44.3%.

As to `O=C(c1ccc2c(c1)OCO2)N1CCNc2ccccc2C1`, the activity change (PNC), negative = inhibition was -29.9%.

Turning to `O=C(Oc1ccccc1Cl)c1ccc(N2CCOCC2)c([N+](=O)[O-])c1`, the activity change (PNC), negative = inhibition was 20.3%.

With `CCOC(=O)c1cc2n(c1N)-c1ccccc1C2=O`, the activity change (PNC), negative = inhibition is 32%.

With `Brc1ccc(C2CC(c3ccccc3)=Nc3ccccc3N2)cc1` (stereo unspecified), the activity change (PNC), negative = inhibition is -29.2%.

As to `CCc1ccc(Oc2coc3cc(OC(=O)c4cc5ccccc5oc4=O)ccc3c2=O)cc1`, the activity change (PNC), negative = inhibition was 2.64%.

As to `CCOC(=O)C(C)Sc1nc2ccccc2c(=O)n1CC1CCCCC1` (stereo unspecified), the activity change (PNC), negative = inhibition was 0.699%.

With `COc1ccccc1N1CCN(Cc2nnnn2CCc2ccccc2)CC1`, the activity change (PNC), negative = inhibition is -5.45%.

`O=C(NC1CC1)c1ccc2c(c1)NC(=O)c1ccccc1S2`: the activity change (PNC), negative = inhibition was 14.7%.

Regarding `CCOC(=O)C(C)Sc1nnc(CSc2nc3nc(C)cc(C)n3n2)o1` (stereo unspecified), the activity change (PNC), negative = inhibition was -12%.

Take `CCOC(=O)C1C(=O)C=C(c2ccc(OC)cc2)CC1c1ccco1` (stereo unspecified): the activity change (PNC), negative = inhibition is 27.1%.

In the case of `COc1cc(NS(=O)(=O)c2ccc(N/C=C(\C=O)c3nc4cc(Cl)ccc4o3)cc2)nc(OC)n1`, the activity change (PNC), negative = inhibition was -105% (active).

Regarding `COc1cccc(NC(=O)CN(C)S(=O)(=O)c2ccc(C)cc2)c1`, the activity change (PNC), negative = inhibition is -3.49%.

Regarding `CC(C)c1ccc(N2CC(C(=O)Nc3nccs3)CC2=O)cc1` (stereo unspecified), the activity change (PNC), negative = inhibition was 21.8%.

Consider `O=C(OCC(=O)c1c[nH]c2ccccc12)c1cccc(O)c1`, for which the activity change (PNC), negative = inhibition was 49.4%.

In the case of `CCOC(=O)C1=C(C)NC(=S)NC1c1cccs1` (stereo unspecified), the activity change (PNC), negative = inhibition is -93.3% (active).

On to `O=C(OCC(O)C(O)COC(=O)c1ccccc1)c1ccccc1` (stereo unspecified), for which the activity change (PNC), negative = inhibition was -83.5% (active).

`CCCCn1c(SCC(=O)N2CCC(C(=O)OCC)CC2)nc2cc(S(N)(=O)=O)ccc21`: the activity change (PNC), negative = inhibition was -100% (active).

In the case of `CCOC(=O)c1c(NC(C)=O)sc2c(O)c(Br)ccc12`, the activity change (PNC), negative = inhibition is -80.8% (active).

Turning to `Cc1ccccc1C(OCCN(C)C)C1CCCCC1` (stereo unspecified), the activity change (PNC), negative = inhibition was -5.25%.

Take `COc1ccccc1Nc1ncnc2c1oc1ccccc12`: the activity change (PNC), negative = inhibition was 52.9%.

As to `CCCCN(C)c1ccc([N+](=O)[O-])cc1`, the activity change (PNC), negative = inhibition was 22.3%.

For the origin of these results see PubChem BioAssay AID2417 (National Center for Advancing Translational Sciences (NCATS), 2010).
